Assay results as given in PubChem BioAssay (NCATS).
Records with an inconclusive call do not appear. Entries that show only a call come without a potency. Activity calls are given as the source filed them. Unless noted, calls follow the shape of the dose curve; as a rule, active = well fitted curve in the direction sought with a large enough effect; inconclusive = small, poorly fitted or top-dose-only effect, or another doubt; inactive = no such curve, though single readings can be large; an effect the other way counts as inactive or inconclusive.

Experiments:
[1] = molecular target: Thioredoxin reductase 1, cytoplasmic (Rattus norvegicus) (UniProt O89049); assay: qHTS Assay for Substrates of Mammalian Selenoprotein Thioredoxin Reductase 1 (TrxR1) (AID 488772);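 also: NADPH fluorescence in the first read after selenite addition and not the 8 min delta; series mostly up to about 57 µM; a drop in NADPH fluorescence below the no-compound background marks a TrxR1 substrate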
Chain of Thioredoxin reductase 1, cytoplasmic (Rattus norvegicus) (O89049 whole entry, looked up): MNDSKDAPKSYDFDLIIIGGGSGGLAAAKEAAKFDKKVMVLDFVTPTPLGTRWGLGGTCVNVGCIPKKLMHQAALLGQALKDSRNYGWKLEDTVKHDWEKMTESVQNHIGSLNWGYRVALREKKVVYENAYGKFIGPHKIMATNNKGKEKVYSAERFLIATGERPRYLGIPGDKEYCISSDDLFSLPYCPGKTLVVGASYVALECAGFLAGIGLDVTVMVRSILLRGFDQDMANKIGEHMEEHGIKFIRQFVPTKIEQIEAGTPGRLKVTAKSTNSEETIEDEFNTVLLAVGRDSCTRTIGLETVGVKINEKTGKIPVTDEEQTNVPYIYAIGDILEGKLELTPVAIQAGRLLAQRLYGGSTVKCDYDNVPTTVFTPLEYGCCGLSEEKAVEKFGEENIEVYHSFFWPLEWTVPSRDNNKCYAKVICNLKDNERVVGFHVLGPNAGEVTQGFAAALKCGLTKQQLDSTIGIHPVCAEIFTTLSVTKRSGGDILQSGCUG
How it was run: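 Quantitative HTS in Tris-HCl buffer at pH 7.5 with EDTA and Tween-20, using rat TrxR1, 400 uM NADPH and 400 uM selenite (final). A fall in initial NADPH fluorescence relative to background marked substrate behaviour.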

[2] = molecular target: Thioredoxin reductase 1, cytoplasmic (Rattus norvegicus) (UniProt O89049); assay: qHTS Assay for Inhibitors of Mammalian Selenoprotein Thioredoxin Reductase 1 (TrxR1) (AID 488773); conditions: Potency: inhibition;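 also: drop in NADPH fluorescence over an 8 min run after selenite addition; series mostly up to about 57 µM; nearly all actives have a fitted effect of over 40% in size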
How it was run: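 Steps: enzyme (90 nM) plus NADPH (400 uM final), 5 min at ~22 deg C; compound added, 15 min; selenite (400 uM final) added; fluorescence followed for 8 min. Concentration-response curves derived from the normalized delta values.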

[3] = molecular target: Flap endonuclease 1 (Homo sapiens) (UniProt P39748); assay: qHTS Validation Assay for the Inhibitors of Human Flap endonuclease 1 (FEN1) (AID 488816)
Chain of Flap endonuclease 1 (Homo sapiens) (P39748 whole entry, looked up): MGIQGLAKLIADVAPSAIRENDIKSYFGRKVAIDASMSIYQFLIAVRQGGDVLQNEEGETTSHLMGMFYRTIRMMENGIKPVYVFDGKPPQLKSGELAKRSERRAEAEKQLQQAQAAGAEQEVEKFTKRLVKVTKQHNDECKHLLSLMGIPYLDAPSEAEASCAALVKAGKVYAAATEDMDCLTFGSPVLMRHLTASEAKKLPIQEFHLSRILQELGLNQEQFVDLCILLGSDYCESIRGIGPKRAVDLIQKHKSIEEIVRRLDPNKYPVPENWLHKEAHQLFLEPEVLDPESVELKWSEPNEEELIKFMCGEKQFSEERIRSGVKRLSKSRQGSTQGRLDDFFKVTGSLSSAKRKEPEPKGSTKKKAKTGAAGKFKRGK
How it was run: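 FEN1, dispensed as a 10 nM reagent, was preincubated with pin-transferred compounds for 15 min at room temperature before substrate was added (50 nM final). Plates were read at 0 and 15 min, and a four-parameter Hill equation was fitted to the concentration-response data.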

[4] = molecular target: M-phase phosphoprotein 8 (Homo sapiens) (UniProt Q99549); assay: qHTS Validation Assay for Inhibitors for MPP8 Chromodomain Interactions with Methylated Histone Tails (AID 488949); also: top concentration of the series differs between compounds; nearly all actives have a fitted effect of over 55% in size
Chain of M-phase phosphoprotein 8 (Homo sapiens) (Q99549 whole entry, looked up): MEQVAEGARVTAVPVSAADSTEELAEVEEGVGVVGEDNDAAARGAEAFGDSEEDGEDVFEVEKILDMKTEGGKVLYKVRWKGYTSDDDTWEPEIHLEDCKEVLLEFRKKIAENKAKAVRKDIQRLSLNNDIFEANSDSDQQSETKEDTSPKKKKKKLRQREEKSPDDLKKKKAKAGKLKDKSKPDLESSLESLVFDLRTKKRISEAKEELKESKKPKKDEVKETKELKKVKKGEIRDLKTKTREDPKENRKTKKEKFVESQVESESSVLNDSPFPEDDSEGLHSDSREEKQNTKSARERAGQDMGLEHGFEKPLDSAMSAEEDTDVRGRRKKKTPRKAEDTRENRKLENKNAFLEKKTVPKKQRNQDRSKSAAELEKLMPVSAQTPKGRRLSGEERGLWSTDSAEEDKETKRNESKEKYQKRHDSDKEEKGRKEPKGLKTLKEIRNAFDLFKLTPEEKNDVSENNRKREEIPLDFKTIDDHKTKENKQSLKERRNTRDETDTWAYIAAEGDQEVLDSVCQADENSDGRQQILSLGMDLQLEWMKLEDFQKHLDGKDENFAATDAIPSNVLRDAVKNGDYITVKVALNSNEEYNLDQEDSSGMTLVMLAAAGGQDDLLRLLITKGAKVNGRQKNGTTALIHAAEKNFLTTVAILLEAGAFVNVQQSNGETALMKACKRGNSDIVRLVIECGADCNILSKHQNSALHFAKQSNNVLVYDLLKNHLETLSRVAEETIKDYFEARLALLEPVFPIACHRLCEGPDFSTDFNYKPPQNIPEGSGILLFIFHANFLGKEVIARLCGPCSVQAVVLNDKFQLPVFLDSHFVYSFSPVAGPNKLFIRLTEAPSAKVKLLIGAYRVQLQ
How it was run: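 MPP8 (50 nM) was pre-bound to 50 nM biotinylated H3(1-18)K9me3 peptide in PBS pH 7.4 with 0.01% Tween-20. Compounds were then added for 30 min at room temperature, and complex disruption was read by AlphaScreen with streptavidin donor and nickel-chelate acceptor beads.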

[5] = molecular target: Chromobox protein homolog 1 (Homo sapiens) (UniProt P83916); assay: qHTS Validation Assay for Inhibitors of HP1-beta Chromodomain Interactions with Methylated Histone Tails (AID 488953); also: nearly all actives have a fitted effect of over 50% in size; also: potency is read from the fitted curve at half-maximal effect
Chain of Chromobox protein homolog 1 (Homo sapiens) (P83916 whole entry, looked up): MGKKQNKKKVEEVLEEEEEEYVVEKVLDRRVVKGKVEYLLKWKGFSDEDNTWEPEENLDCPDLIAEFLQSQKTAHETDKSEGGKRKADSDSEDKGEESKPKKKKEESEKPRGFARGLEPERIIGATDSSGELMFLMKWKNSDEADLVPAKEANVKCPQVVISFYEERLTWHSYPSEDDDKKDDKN
How it was run: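 Measured as loss of AlphaScreen luminescence from streptavidin donor and nickel acceptor beads (10 ug/mL final) bridging HP1-beta and biotin-H3(1-18)K9me3, each 50 nM. Compounds met the preassembled complex for 30 min at RT.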

[6] = molecular target: Methanococcus maripaludis chaperonin (MmCpn) (UniProt Q6LX38); assay: High-Throughput Screening for Modulators of Cytosolic Chaperonin Activity: MmCpn Primary Screen (AID 488978);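 also: 50 nM MmCpn enzyme hydrolysing 30 µM ATP at 37 °C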
How it was run: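 MmCpn at 50 nM final was preincubated 5 min at RT with compound. ATP was then added at 30 uM final for 10 min at 37 C. ADP formed was detected by Transcreener HTRF (665/590 nm).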

[7] = molecular target: Transient receptor potential cation channel subfamily V member 1 (Homo sapiens) (UniProt Q8NER1); assay: HTS Assay for Compounds that Act as Enhancers of the Vanilloid Receptor 1 (AID 488979)
How it was run: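 TRPV1-expressing cells loaded with Fluo-8 calcium dye; compounds added and calcium influx read kinetically for 3 min (agonist phase), then capsaicin at EC20 added and read 2 min more for enhancement. Fluorescence ex 480/em 520 nm.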

[8] = molecular target: Thyrotropin receptor (Homo sapiens) (UniProt P16473); assay: qHTS Assay for Antagonists of the Thyroid Stimulating Hormone Receptor (AID 488980); also: series mostly up to about 58 µM
How it was run: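 TSHR-transfected HEK293 cells (2000/well) in HEPES-buffered HBSS with 70 uM RO 20-1724 were stimulated with 4 nM TSH (EC80, final) in the presence of compound. cAMP was measured by HTRF competition after lysis and 30 min at RT.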

[9] = molecular target: D(1A) dopamine receptor (Homo sapiens) (UniProt P21728); assay: HTS Assay for Allosteric Agonists of the Human D1 Dopamine Receptor: Primary Screen for Agonists (AID 488981)
Chain of D(1A) dopamine receptor (Homo sapiens) (P21728 whole entry, looked up): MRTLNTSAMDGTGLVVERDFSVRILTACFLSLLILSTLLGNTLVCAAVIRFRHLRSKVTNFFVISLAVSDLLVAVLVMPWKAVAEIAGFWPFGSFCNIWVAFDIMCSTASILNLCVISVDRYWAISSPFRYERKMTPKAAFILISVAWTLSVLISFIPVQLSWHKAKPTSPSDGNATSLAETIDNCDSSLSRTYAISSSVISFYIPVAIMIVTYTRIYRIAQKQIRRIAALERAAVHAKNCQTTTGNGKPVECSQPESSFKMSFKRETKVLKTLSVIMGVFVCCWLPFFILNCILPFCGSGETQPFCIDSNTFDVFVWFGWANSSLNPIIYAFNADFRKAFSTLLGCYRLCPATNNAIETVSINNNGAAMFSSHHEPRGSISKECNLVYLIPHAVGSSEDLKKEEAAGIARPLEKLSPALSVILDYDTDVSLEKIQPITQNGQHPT
How it was run: (§1)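 Tetracycline-induced HEK293 T-REx cells force-coupled to calcium signalling were incubated overnight at 30 C and dye-loaded at room temperature. Calcium flux over 180 s after compound addition flagged agonists; a further 180 s read after EC20 dopamine flagged potentiators.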

[10] = molecular target: D(1A) dopamine receptor (Homo sapiens) (UniProt P21728); assay: HTS Assay for Allosteric Agonists of the Human D1 Dopamine Receptor: Primary Screen for Potentiators (AID 488982)
How it was run: as §1

[11] = Validation screen for small molecules that induce genotoxicity in human embryonic kidney (HEK293T) cells expressing luciferase-tagged ELG1 (AID 493106)
How it was run: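 Reporter-gene quantitative HTS in HEK293T cells carrying luciferase-tagged ELG1, whose level climbs under genotoxic stress. Compound exposure lasts 16 hr at 37 °C before luciferase detection.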

[12] = molecular target: ATPase family AAA domain-containing protein 5 (Homo sapiens) (UniProt Q96QE3); assay: Validation screen for small molecules that inhibit ELG1-dependent DNA repair in human embryonic kidney (HEK293T) cells expressing luciferase-tagged ELG1 (AID 493107);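 also: cells co-treated with the DNA-damaging agent 5-fluorouridine alongside compound; series mostly up to about 46 µM; inhibitors lower the ELG1-luciferase luminescence signal; nearly all actives have a fitted effect of over 70% in size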
Chain of ATPase family AAA domain-containing protein 5 (Homo sapiens) (Q96QE3 whole entry, looked up, the tested form may be a part): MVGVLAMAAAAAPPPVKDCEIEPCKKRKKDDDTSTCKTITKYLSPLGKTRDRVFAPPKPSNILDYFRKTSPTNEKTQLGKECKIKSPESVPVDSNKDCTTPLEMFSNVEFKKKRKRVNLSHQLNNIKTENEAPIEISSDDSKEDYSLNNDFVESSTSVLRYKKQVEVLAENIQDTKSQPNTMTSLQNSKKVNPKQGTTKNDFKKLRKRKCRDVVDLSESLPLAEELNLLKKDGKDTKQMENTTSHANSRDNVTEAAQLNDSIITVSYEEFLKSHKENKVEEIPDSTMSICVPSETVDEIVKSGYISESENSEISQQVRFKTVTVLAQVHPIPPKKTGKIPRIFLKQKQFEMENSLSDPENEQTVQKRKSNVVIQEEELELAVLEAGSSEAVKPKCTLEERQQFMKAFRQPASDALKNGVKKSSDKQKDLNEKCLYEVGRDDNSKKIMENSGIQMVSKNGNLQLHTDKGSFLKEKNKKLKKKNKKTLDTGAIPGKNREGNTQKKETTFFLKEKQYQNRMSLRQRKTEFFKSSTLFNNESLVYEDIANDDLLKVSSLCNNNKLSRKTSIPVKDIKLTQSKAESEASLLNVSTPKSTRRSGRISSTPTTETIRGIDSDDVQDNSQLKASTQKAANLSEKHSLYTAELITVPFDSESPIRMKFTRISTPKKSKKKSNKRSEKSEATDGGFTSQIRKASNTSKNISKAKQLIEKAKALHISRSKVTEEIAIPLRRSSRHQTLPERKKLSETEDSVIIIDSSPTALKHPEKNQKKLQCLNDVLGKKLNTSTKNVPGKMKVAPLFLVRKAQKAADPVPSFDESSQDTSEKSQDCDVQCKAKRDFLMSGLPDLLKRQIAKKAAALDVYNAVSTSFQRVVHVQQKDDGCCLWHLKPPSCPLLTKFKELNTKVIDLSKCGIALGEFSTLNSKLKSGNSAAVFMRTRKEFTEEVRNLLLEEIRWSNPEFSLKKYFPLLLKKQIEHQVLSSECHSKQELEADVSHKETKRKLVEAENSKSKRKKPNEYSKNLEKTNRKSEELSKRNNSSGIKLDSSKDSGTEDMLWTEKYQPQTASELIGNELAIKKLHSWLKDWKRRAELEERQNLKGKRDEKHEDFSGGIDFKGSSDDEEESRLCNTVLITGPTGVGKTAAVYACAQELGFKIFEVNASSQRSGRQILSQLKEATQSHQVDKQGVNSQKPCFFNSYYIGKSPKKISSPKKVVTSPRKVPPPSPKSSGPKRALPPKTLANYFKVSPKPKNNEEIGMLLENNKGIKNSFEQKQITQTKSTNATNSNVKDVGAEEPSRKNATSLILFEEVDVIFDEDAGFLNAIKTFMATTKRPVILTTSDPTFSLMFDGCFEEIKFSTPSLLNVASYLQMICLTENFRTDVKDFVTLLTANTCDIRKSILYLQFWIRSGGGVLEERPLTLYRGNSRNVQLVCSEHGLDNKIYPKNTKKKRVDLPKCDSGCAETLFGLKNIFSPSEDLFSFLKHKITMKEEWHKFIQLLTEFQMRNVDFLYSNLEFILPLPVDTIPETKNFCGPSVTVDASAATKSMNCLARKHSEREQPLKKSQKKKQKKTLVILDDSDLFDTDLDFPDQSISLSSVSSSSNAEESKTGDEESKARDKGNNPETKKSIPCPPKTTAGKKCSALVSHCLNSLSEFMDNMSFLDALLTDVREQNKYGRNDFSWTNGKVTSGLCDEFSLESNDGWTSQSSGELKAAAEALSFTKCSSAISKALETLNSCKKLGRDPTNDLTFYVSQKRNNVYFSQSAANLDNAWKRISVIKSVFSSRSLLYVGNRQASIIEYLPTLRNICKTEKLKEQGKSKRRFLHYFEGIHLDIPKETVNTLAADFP
How it was run: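 Quantitative HTS in HEK293T cells carrying luciferase-tagged ELG1, stimulated with 5-fluorouridine alongside compound for 16 hr. Loss of luciferase signal marks inhibition of ELG1 response.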

[13] = molecular target: Thyrotropin-releasing hormone receptor (Homo sapiens) (UniProt P34981); assay: qHTS for Small Molecule Agonists and Allosteric Enhancers of Human TRH Receptor: Validation Screen for Agonists (AID 493127;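 active = calcium activation more than 3 SD above the typical response in the agonist read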;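 also: intracellular calcium rise by fluo-8 fluorescence before TRH EC20 addition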); conditions: TRH receptor agonist cell assay; at 2 µM; stronger effect = higher value
Chain of Thyrotropin-releasing hormone receptor (Homo sapiens) (P34981 whole entry, looked up): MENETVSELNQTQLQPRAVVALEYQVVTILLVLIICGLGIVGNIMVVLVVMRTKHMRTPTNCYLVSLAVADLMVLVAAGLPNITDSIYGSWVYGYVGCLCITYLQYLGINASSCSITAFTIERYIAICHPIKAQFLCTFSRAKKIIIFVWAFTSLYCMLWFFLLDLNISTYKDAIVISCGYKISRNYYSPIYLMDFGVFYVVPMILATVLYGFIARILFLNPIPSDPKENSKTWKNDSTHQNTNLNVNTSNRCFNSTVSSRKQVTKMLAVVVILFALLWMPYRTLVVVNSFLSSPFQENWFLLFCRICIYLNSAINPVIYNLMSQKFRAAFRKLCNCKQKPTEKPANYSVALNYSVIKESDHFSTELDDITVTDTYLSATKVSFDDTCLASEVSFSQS
How it was run: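 Gq-coupled calcium mobilization in TRHR cells after compound addition, monitored kinetically with fluo-8 dye on an FDSS reader.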

[14] = Nrf2 qHTS screen for inhibitors: Validation (AID 493153; active = well fitted inhibition curve with a large enough effect in the main read-out, with a control signal flat, not every such curve was filed as active); conditions: viability change: measured here: cytotoxicity max response
How it was run: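 Dose-response validation uses reporter A549 cells with firefly luciferase under an antioxidant response element. Compounds stay on cells 18-24 h at 37°C, and luminescence indicates Nrf2-driven transcription.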

[15] = qHTS for Inhibitors of Cell Surface uPA Generation: Validation Assay (AID 493164);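 also: RAW 264.7 macrophage cells exposed to compound for 18 h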
How it was run: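 RAW 264.7, 4000 cells/well, o/n plating; cpd 7-pt 1:5 dilution 2.45 nM–38.3 uM final; 18 h, 37 C/5% CO2; ATP-Lite, 5 s luminescence exposure.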

[16] = molecular target: Galactokinase (Homo sapiens) (UniProt P51570); assay: qHTS Validation Assay for Inhibitors of Human Galactokinase (GALK) (AID 493189)
Chain of Galactokinase (Homo sapiens) (P51570 whole entry, looked up): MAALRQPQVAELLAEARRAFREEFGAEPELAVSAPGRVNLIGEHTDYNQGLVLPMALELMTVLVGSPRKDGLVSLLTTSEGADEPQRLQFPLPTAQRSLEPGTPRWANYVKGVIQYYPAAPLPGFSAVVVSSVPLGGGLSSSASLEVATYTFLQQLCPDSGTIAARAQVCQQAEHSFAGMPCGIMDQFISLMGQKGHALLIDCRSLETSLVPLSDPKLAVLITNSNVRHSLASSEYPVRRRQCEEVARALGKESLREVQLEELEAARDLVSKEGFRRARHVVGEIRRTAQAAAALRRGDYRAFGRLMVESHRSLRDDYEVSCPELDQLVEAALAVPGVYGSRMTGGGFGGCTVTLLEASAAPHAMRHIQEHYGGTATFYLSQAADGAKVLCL
How it was run: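 GALK (5 nM) with 35 uM ATP and 100 uM galactose in HEPES pH 8.0 with MgCl2, NaCl, DTT and BSA. Reaction ran 1 h at room temperature. Residual ATP read by Kinase-Glo Plus luminescence.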

[17] = molecular target: ATP-dependent 6-phosphofructokinase (Trypanosoma brucei brucei) (UniProt O15648); assay: qHTS Assay to Find Inhibitors of T. brucei phosphofructokinase: hit validation (AID 492961);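 also: luminescence reports ADP formed as PFK phosphorylates fructose-6-phosphate with ATP; series mostly up to about 51 µM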
How it was run: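 Reaction: 0.1 M triethanolamine pH 8.0, 5 mM MgCl2, F6P 0.5 mM, ATP 0.1 mM, PFK 1.25 nM, 45 min RT. Read-out: ADP-Glo luminescence. Analysis: concentration-response fits, classed by r2 and efficacy.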

[18] = molecular target: D(1A) dopamine receptor (Homo sapiens) (UniProt P21728); assay: HTS Assay for Allosteric Agonists of the Human D1 Dopamine Receptor: Primary Screen for Antagonists (AID 488983);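 also: calcium flux response to an EC80 dopamine challenge measured with no-wash dye; nearly all actives have a fitted effect of over 65% in size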
How it was run: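 Screening of inducible HEK293 T-REx D1 cells: compound first, EC80 dopamine 180 s later, each phase read kinetically for calcium over 180 s.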

| Compound | outcome [1] | Potency [2] | Potency [3] | Potency [4] | Potency [5] | outcome [6] | outcome [7] | outcome [8] | Potency [9] | outcome [10] | outcome [11] | Potency [12] | activation [13] | outcome [14] | viability change [14] | outcome [15] | outcome [16] | Potency [17] | Potency [18] |
| --- | --- | --- | --- | --- | --- | --- | --- | --- | --- | --- | --- | --- | --- | --- | --- | --- | --- | --- | --- |
| NC(CP(=O)(O)O)C(=O)O (stereo not given) | inactive | inactive | inactive | inactive | inactive | inactive | inactive | inactive | inactive | inactive | inactive | inactive | -3.19% (inactive) | inactive | -2.21% | inactive | inactive | – | – |
| Clc1cnc(Oc2ccc(Oc3ncc(Cl)cc3Cl)cc2)c(Cl)c1 | inactive | inactive | inactive | inactive | inactive | inactive | inactive | inactive | inactive | inactive | inactive | inactive | – | inactive | 3.25% | inactive | inactive | – | – |
| CC(C)NC(C)Cc1ccc(I)cc1 (stereo not given) | inactive | inactive | inactive | inactive | inactive | inactive | – | inactive | inactive | inactive | inactive | inactive | 2.38% (inactive) | inactive | 2.82% | inactive | inactive | inactive | – |
| CC(=O)NCCc1c[nH]c2ccccc12 | inactive | inactive | inactive | inactive | – | inactive | inactive | inactive | inactive | inactive | inactive | inactive | 0.375% (inactive) | inactive | 1% | inactive | inactive | – | – |
| C[C@]12N[C@H](Cc3ccccc31)c1ccccc12 | inactive | inactive | inactive | inactive | 7.5 nM (active) | inactive | inactive | inactive | inactive | inactive | inactive | inactive | – | inactive | 0.285% | inactive | inactive | – | – |
| O=C(N[C@H]1CN2CCC1CC2)c1ccc(Cl)cc1 | inactive | inactive | inactive | inactive | inactive | inactive | – | – | inactive | inactive | inactive | inactive | – | inactive | -3.51% | inactive | – | – | – |
| O=C(O)CC[N+](=O)[O-] | inactive | inactive | inactive | inactive | inactive | inactive | inactive | – | inactive | inactive | inactive | inactive | – | – | – | inactive | inactive | – | – |
| Cc1c(C(=O)c2cccc3ccccc23)c2cccc3c2n1[C@H](CN1CCOCC1)CO3 | inactive | inactive | inactive | inactive | 6 nM (active) | – | inactive | inactive | inactive | – | inactive | – | -3.25% (inactive) | – | – | – | inactive | – | inactive |
